ATXN2 expr inh = Primary qHTS for Inhibitors of ATXN expression; HEK-293 ATXN2-luciferase reporter, luminescence, 24 h; AID 1745845, 2022; hit rate 0.72% among 360,000; Potency, µM (series often up to 57 µM), for the others: top-dose activity change, negative = inhibition, most hits filed as inhibitors; further: on the % scale 0 is the no-effect control and ±100 the full control effect; nearly all actives have a fitted effect of over 55% in size
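qHTS (up to 57 uM final) was run with 24 h compound exposure of reporter cells at 37 °C. Each well was multiplexed: SteadyGlo luminescence measured ATXN2-luciferase expression after a fluorogenic Gly-Phe-AFC viability readout (25 uM final).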
HT1080 IDH1KD tx = qHTS for induction of synthetic lethality in tumor cells producing 2HG: qHTS for the HT-1080-IDH1KD cell line. hit rate 2% among 360,000. HT-1080 IDH1 knockdown viability, ATP luminescence, 48 h. Potency, µM (top dose mostly 46.1 µM), without a hit: at the highest dose activity, negative = toxicity, usual class: cytotoxic. AID 686971, 2013;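 further: 0% = DMSO wells and -100% = cell-free medium wells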
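Assay cells: HT-1080 with IDH1 knockdown, 750 per well, RPMI/5% FBS. Exposure: 48 h at 37 °C following 2 h pre-incubation. Read: CellTiter-Glo luminescence; fitted concentration-response, curve class assigned.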
TGFb SMAD3 inh = qHTS for Inhibitors of TGF-b; hit rate 1.2% among 410,000; Potency, µM (titrated, usually from 46.1 µM), for the others: at the top dose activity, negative = inhibition, actives largely listed as inhibitors; HepG2 CAGA-GFP TGF-b/SMAD3 reporter, GFP fluorescence, 18 h; TGF-beta stimulated, 500 pg/mL final; further: on the % scale 0 is the no-effect control and ±100 the full control effect; nearly all actives have a fitted effect of over 65% in size
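TGF-beta reporter screen: HEPG2 CAGA-GFP, 1% FBS, 500 pg/mL TGF-beta final, 18 h; per-cell GFP summed per well; curves fitted and categorized by class.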
ATXN viability = Viability Counterscreen for Primary qHTS for Inhibitors of ATXN expression; S2 cells (HEK-293 line with an ATXN2-luciferase reporter) viability, CellTiter-Fluor protease fluorescence, 24 h; Potency, µM (top dose mostly 56.7 µM), actives largely listed as cytotoxic; hit rate 0.49% among 400,000; further: nearly all actives have a fitted effect of over 40% in size
HepG2 tox-1 = qHTS for Inhibitors of TGF-b: Cytotox Counterscreen; HepG2 CAGA-GFP viability, ATP luminescence, 18 h; Potency, µM (series often up to 46.1 µM), for inactives: at the top dose activity change, negative = cytotoxicity, most hits filed as cytotoxic; hit rate 0.76% among 410,000
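HepG2 CAGA-GFP cells (1000/well, DMEM with 1% FBS) received compound, then TGF-beta at 500 pg/mL final, and were incubated 18 hours at 37 degrees C. Viability was read by CellTiter-Glo luminescence. Media-only wells were set as complete cell-killing and DMSO as no toxicity.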
HT1080NT lethal = qHTS for induction of synthetic lethality in tumor cells producing 2HG: qHTS for the HT-1080-NT fibrosarcoma cell line; HT-1080-NT fibrosarcoma viability, CellTiter-Glo ATP luminescence, 48 h; Potency, µM (top dose mostly 46.1 µM), inactives show at the top dose activity, negative = less viability, actives largely listed as cytotoxic; hit rate 1.6% among 360,000;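 further: NT is the 2HG producing partner of a matched IDH1 knockdown line; 0% = DMSO-treated cells and -100% = media-only wells without cells; nearly all actives have a fitted effect of over 55% in size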
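HT-1080-NT; 750 cells/well; 5% FBS RPMI; 48 h compound, 37 degrees C; CellTiter-Glo luminescence; curve fitting and curve-class assignment.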
TGFb CAGA inh = qHTS for Inhibitors of TGF-b: Confirmation of Cherry Picks; hit rate 63% among 1,600; shares compounds with TGFb SMAD3 inh; HepG2 CAGA-GFP TGF-b reporter, GFP fluorescence, 18 h; cells stimulated with TGF-beta, 500 pg/mL; Potency, µM (top dose mostly 46.1 µM), without a hit: top-dose activity, negative = inhibition, most hits filed as inhibitors; AID 720534, 2013; further: on the % scale 0 is the no-effect control and ±100 the full control effect; nearly all actives have a fitted effect of over 65% in size
HepG2 tox-2 = qHTS for Inhibitors of TGF-b: Cytotox Counterscreen for Cherry Picks. HepG2 CAGA-GFP viability, ATP luminescence, 18 h; cells stimulated with TGF-beta, 500 pg/mL. shares compounds with TGFb SMAD3 inh. Potency, µM (series often up to 46.1 µM), for the others: top-dose activity, negative = cytotoxicity, hits mostly inhibitors. AID 720535, 2013. hit rate 27% among 1,600; further: on the % scale 0 is the no-effect control and ±100 the full control effect; nearly all actives have a fitted effect of over 70% in size
CCL64 TGFb inh = qHTS for Inhibitors of TGF-b: CCL64 Cells Orthogonal Assay for Cherry Picks. shares compounds with TGFb SMAD3 inh. CCL64 CAGA-GFP reporter, TGF-b stimulated, GFP fluorescence, 18 h. Potency, µM (highest dose often 46.1 µM), for inactives: at the top dose activity, negative = inhibition, most hits filed as inhibitors. hit rate 41% among 1,600. AID 720536, 2013; further: nearly all actives have a fitted effect of over 65% in size
TGFb COP inh = qHTS for Inhibitors of TGF-b: Hit Validation in HepG2 Cells using COP promoter | Potency, µM (titrated, usually from 46.1 µM), without a hit: at the top dose activity, negative = inhibition, usual class: inhibitors | hit rate 3% among 1,600 | AID 720537, 2013 | shares compounds with TGFb SMAD3 inh | HepG2 COP-GFP TGF-b reporter, GFP fluorescence, 18 h; cells stimulated by added recombinant TGF-beta; further: nearly all actives have a fitted effect of over 70% in size
* = called active by the depositor; i = inactive; ? = inconclusive; . = no result given; [ ] = another dose, or the depositor's remark. Rows were chosen to be rich in hits. Some 3.9% of all compounds tested hit in one or more screens of this group. The call rests on the fitted dose curve; in most records, active means well fitted curve in the direction sought with a large enough effect; inconclusive means small, poorly fitted or top-dose-only effect, or another doubt; inactive means no such curve, though single readings can be large; an effect the other way counts as inactive or inconclusive. Potency means the concentration at half of the fitted maximal effect.

SMILES | ATXN2 expr inh | HT1080 IDH1KD tx | TGFb SMAD3 inh | ATXN viability | HepG2 tox-1 | HT1080NT lethal | TGFb CAGA inh | HepG2 tox-2 | CCL64 TGFb inh | TGFb COP inh
COc1ccc(/C=C2/CCc3ccccc3C2=O)cc1OC | 9% | -13% | -29% | ? | -30% | 7% | . | . | . | .
COc1ccc(C(=O)C(CCC(CNC(C)(C)C)C(=O)c2ccc(OC)cc2)CNC(C)(C)C)cc1 (stereo unspecified) | ? | 4.6µM* | 7.1µM* | ? | -81% | ? | ? | 18µM* | 4.1µM* | ?
O[C@@H]1C[C@H](c2ccc(Cl)cc2)N(CC2CCCCC2)C[C@H]1n1cc(C2CC2)nn1 | 11% | 4% | 4% | i | -4% | 5% | . | . | . | .
COC(=O)c1ccc2nc(-c3ccco3)c(Cc3cccc(F)c3)n2c1 | 2% | ? | 14µM* | i | -19% | ? | 21µM* | -12% | ? | 25%
COc1cccc(-c2ccnc(-n3ncc(C(=O)NCc4cccnc4)c3C3CC3)n2)c1 | . | . | . | i | . | . | . | . | . | .
COc1cc(OC)cc(C(=O)N[C@H](C(=O)OCc2cc(=O)oc3cc(C)ccc23)C(C)C)c1 | -6% | -1% | ? | ? | -1% | 1% | ? | -5% | -12% | 12%
Cn1c(C(=O)N2CCCC(C(=O)NCCCSC3CCCCC3)C2)cc2sccc21 (stereo unspecified) | -1% | -13% | 13µM* | i | -16% | -4% | ? | ? | ? | 30%
COc1ccc(-c2sc3ccccc3c2-c2ccc(OCCN3CCCCC3)cc2)cc1 | -8% | -20% | 32% | i | -11% | -16% | . | . | . | .
Nn1cnnc1N/N=C/c1ccc(Cl)cc1Cl | -14% | ? | ? | i | -102% | ? | . | . | . | .
COC(=O)c1sc(NC(=O)c2ccc(C)o2)nc1C | 33% | -29% | -30% | i | -46% | -23% | . | . | . | .
COCC(=O)Nc1cc(C(=O)N2CCSCC2)cc2nc(-c3ccccc3)n(C)c12 | . | . | . | i | . | . | . | . | . | .
CC(C)c1ccc(C(=O)NCCCN2CCOCC2)cc1 | 23% | 8% | -14% | i | -9% | 19% | . | . | . | .
CCOC(=O)c1c(C)[nH]c(C)c1S(=O)(=O)NCC(=O)NCc1cccc(Br)c1 | -6% | . | -8% | i | -6% | . | . | . | . | .
COCCCN1C(=O)c2[nH]nc(-c3cc(C)cc(C)c3O)c2C1c1ccc(O)c(OC)c1 (stereo unspecified) | 0% | -10% | 1% | i | -16% | -4% | . | . | . | .
COc1ccc(S(=O)(=O)Nc2ccccc2C(=O)Nc2nc(-c3ccc(F)cc3)cs2)cc1OC | ? | ? | 7.1µM* | i | -38% | ? | 10µM* | ? | 8.2µM* | 48%
NC(Cc1ccc(C(F)(F)F)cc1)c1csc(NC(=O)Nc2ccccc2Cc2ccccc2)n1 (stereo unspecified) | ? | 23µM* | 3.2µM* | . | 6.3µM* | 8.2µM* | ? | ? | 15µM* | ?
COc1ccc(CCN2CCN(CCCc3ccccc3)CC2)cc1OC | -20% | . | . | . | . | . | . | . | . | .
CCOC(=O)Nc1nc(-c2ccccc2)c(C(=O)c2ccc(Cl)cc2)s1 | -12% | 0.52µM* | 8.9µM* | ? | 16% | ? | 7.3µM* | -9% | 9.2µM* | 3%
CC(C)C[C@H]1CNC(=S)N1C[C@H]1CCCN1C[C@H](Cc1ccccc1)N1C[C@H](Cc2ccc(O)cc2)N(CCc2ccccc2)C1=S | ? | -29% | 7.1µM* | ? | -9% | ? | 12µM* | -24% | ? | 12%
COC(=O)c1ccc(CNC(=O)CSc2nnc(COc3ccccc3)n2C)o1 | -1% | 8% | ? | i | 3% | 7% | -11% | 12% | 3% | 8%
CCOc1ccc(NC(=O)Cn2cc(C(=O)c3ccccc3)c(=O)c3cc4c(cc32)OCCO4)cc1 | 2% | . | 3% | i | 4% | . | . | . | . | .
CC(=O)c1ccc(-c2c(C3C4C=CCC(C)C4C(=O)N3Cc3ccccc3)ccc3ccccc23)cc1 (stereo unspecified) | . | . | -28% | . | -18% | . | . | . | . | .
O=C(CSc1nccn1Cc1ccc(F)cc1)NCc1ccc(F)cc1 | -4% | . | 5% | i | -6% | . | . | . | . | .
COc1cc(-c2nc(C)cnc2C)cc2c1OCCN(C(=O)Cc1cc(OC)c(OC)c(OC)c1)C2 | . | . | . | i | . | . | . | . | . | .
C[C@@H]1CN([C@@H](C)CO)C(=O)c2cccc(NC(=O)Nc3ccc(F)cc3)c2O[C@@H]1CN(C)Cc1ccc(Oc2ccccc2)cc1 | ? | ? | 4µM* | 18µM* | -50% | 23µM* | 16µM* | ? | 6.5µM* | 42%
Nc1ncnc2nc(SCC(=O)Nc3ccccc3F)[nH]c12 | 12% | 28% | 7.9µM* | i | -1% | 17% | 10µM* | -13% | 16µM* | 1%
